“And” between values parts separate entries of the source, which are not always exact repeats. Equal values may be shown once. Screen size: about 5,500 compounds; about 2,000 (36%) were called active. Inconclusive results (about 18%) are left out. Cut-off read from the data, not from the text of the source: active = normalized growth mostly below about 0.91 (no sharp cut-off); inconclusive = no clear call, values can overlap the other calls; inactive = mostly above about 0.92. Some of the results follow.
Assay: chemical genetic growth profiling, strain panel (AID 1159580);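 note: tested at 20 µM; growth read once vehicle control cultures reached saturation at 30 °C; 1 = growth at the plate median or of vehicle wells; lower values mean less growth of the strain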
Details: S. cerevisiae deletion strains, growth OD

Measured: normalized growth

CC/C(=C(\c1ccccc1)c1ccc(OCCN(C)C)cc1)c1ccccc1
0.0499 (active) and 0.883 (inactive): locus YHR030C, strain SLT2, stronger effect = lower value
active: locus YAL013W, strain DEP1, stronger effect = lower value 0.0667 | locus YAL021C, strain ccr4, stronger effect = lower value 0.0669 | locus YAL026C, strain drs2, stronger effect = lower value 0.0635 | locus YAL030W, strain snc1, stronger effect = lower value 0.0686 | locus YBL061C, strain skt5, stronger effect = lower value 0.072 | locus YBR009C, strain hhf1, stronger effect = lower value 0.0625 | locus YBR021W, strain FUR4, stronger effect = lower value 0.0845 | locus YBR023C, strain chs3, stronger effect = lower value 0.0749 | locus YBR171W, strain sec66, stronger effect = lower value 0.383 | locus YBR229C, strain ROT2, stronger effect = lower value 0.0463 | locus YBR231C, strain swc5, stronger effect = lower value 0.0729 | locus YBR279W, strain paf1, stronger effect = lower value 0.122 | locus YCL011C, strain gbp2, stronger effect = lower value 0.0716 | locus YCL016C, strain dcc1, stronger effect = lower value 0.122 | locus YCL029C, strain bik1, stronger effect = lower value 0.0615 | locus YCL061C, strain MRC1 (second series), stronger effect = lower value 0.311 | locus YCL069W, strain vba3, stronger effect = lower value 0.0995 | locus YCR088W, strain abp1, stronger effect = lower value 0.0758 | locus YDL005C, strain med2, stronger effect = lower value 0.382 | locus YDL035C, strain GPR1, stronger effect = lower value 0.0496 | locus YDL040C, strain nat1, stronger effect = lower value 0.312 | locus YDL074C, strain BRE1, stronger effect = lower value 0.0746 | locus YDL101C, strain DUN1, stronger effect = lower value 0.0532 | locus YDL134C, strain PPH21, stronger effect = lower value 0.0467 | locus YDL185W, strain tfp1, stronger effect = lower value 0.606 | locus YDL192W, strain arf1, stronger effect = lower value 0.062 | locus YDR001C, strain nth1, stronger effect = lower value 0.0956 | locus YDR069C, strain doa4, stronger effect = lower value 0.068 | locus YDR101C, strain arx1, stronger effect = lower value 0.0613 | locus YDR137W, strain rgp1, stronger effect = lower value 0.461 | locus YDR150W, strain NUM1, stronger effect = lower value 0.0558 and 0.416 | locus YDR159W, strain sac3, stronger effect = lower value 0.0992 | locus YDR162C, strain NBP2, stronger effect = lower value 0.046 | locus YDR195W, strain ref2 0.166 | locus YDR297W, strain sur2, stronger effect = lower value 0.0894 | locus YDR318W, strain mcm21, stronger effect = lower value 0.0655 | locus YDR334W, strain swr1, stronger effect = lower value 0.0759 | locus YDR335W, strain msn5, stronger effect = lower value 0.103 | locus YDR363W, strain ESC2, stronger effect = lower value 0.174 | locus YDR388W, stronger effect = lower value 0.0557 | locus YDR392W, strain spt3, stronger effect = lower value 0.0847 | locus YDR502C, strain sam2, stronger effect = lower value 0.0692 | locus YEL003W, strain gim4, stronger effect = lower value 0.127 | locus YEL037C, strain rad23, stronger effect = lower value 0.093 | locus YEL061C, strain CIN8 (second series), stronger effect = lower value 0.243 | locus YEL061C, strain CIN8, stronger effect = lower value 0.0479 | locus YER015W, strain faa2, stronger effect = lower value 0.117 | locus YER016W, strain bim1, stronger effect = lower value 0.164 | locus YER110C, stronger effect = lower value 0.072 | locus YER111C, strain swi4, stronger effect = lower value 0.372 | locus YER155C, strain BEM2 (second series), stronger effect = lower value 0.668 | locus YER155C, strain BEM2, stronger effect = lower value 0.0653 | locus YER167W, strain BCK2, stronger effect = lower value 0.05 | locus YFR010W, strain ubp6, stronger effect = lower value 0.0799 | locus YGL078C, strain dbp3, stronger effect = lower value 0.901 | locus YGL086W, strain mad1, stronger effect = lower value 0.0577 | locus YGL167C, strain pmr1, stronger effect = lower value 0.196 | locus YGL173C, strain kem1, stronger effect = lower value 0.168 | locus YGL227W, strain vid30, stronger effect = lower value 0.143 | locus YGL240W, strain doc1, stronger effect = lower value 0.436 | locus YGL248W, strain PDE1, stronger effect = lower value 0.0453 | locus YGL253W, strain hxk2, stronger effect = lower value 0.0687 | locus YGR078C, strain PAC10, stronger effect = lower value 0.0556 and 0.48 | locus YGR135W, strain pre9, stronger effect = lower value 0.0678 | locus YGR229C, strain SMI1, stronger effect = lower value 0.061 and 0.0615 | locus YGR252W, strain gcn5, stronger effect = lower value 0.155 | locus YHR013C, strain ard1, stronger effect = lower value 0.174 | locus YHR027C, strain rpn1, stronger effect = lower value 0.102 | locus YHR079C, strain IRE1 (second series), stronger effect = lower value 0.0574 | locus YHR094C, strain hxt1, stronger effect = lower value 0.059 | locus YHR129C, strain ARP1, stronger effect = lower value 0.0531 | locus YHR142W, strain chs7, stronger effect = lower value 0.0883 | locus YHR200W, strain rpn10, stronger effect = lower value 0.0609 | locus YIL066C, strain RNR3, stronger effect = lower value 0.0471 | locus YIL073C, strain SPO22, stronger effect = lower value 0.158 | locus YIL125W, strain kgd1, stronger effect = lower value 0.91 | locus YIR030C, strain dcg1, stronger effect = lower value 0.0575 | locus YJL092W, strain hpr5, stronger effect = lower value 0.0913 | locus YJL095W, strain BCK1 (second series), stronger effect = lower value 0.0594 | locus YJL115W, strain asf1, stronger effect = lower value 0.155 | locus YJL129C, strain trk1, stronger effect = lower value 0.159 | locus YJL134W, strain LCB3, stronger effect = lower value 0.0479 | locus YJL154C, strain vps35, stronger effect = lower value 0.078 | locus YJL164C, strain tpk1, stronger effect = lower value 0.0754 | locus YJL166W, strain qcr8, stronger effect = lower value 0.0964 | locus YJL168C, strain set2, stronger effect = lower value 0.057 | locus YJL187C, strain SWE1 (second series), stronger effect = lower value 0.046 | locus YJR043C, strain POL32, stronger effect = lower value 0.0587 | locus YJR075W, strain HOC1, stronger effect = lower value 0.0611 and 0.54
0.0507 (active) and 0.883 (inactive): locus YJL095W, strain BCK1, stronger effect = lower value
inactive: locus YAL040C, strain CLN3, stronger effect = lower value 1.04 | locus YER002W, strain NOP16, stronger effect = lower value 1.02 | locus YHR079C, strain IRE1, stronger effect = lower value 0.883 | locus YJR066W, strain TOR1, stronger effect = lower value 0.888

— PubChem BioAssay AID1159580 (chemical genetic matrix, 2015)
